Screen size: about 330,000 compounds; about 4,900 (1.5%) were called active.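 The calls were made as follows: active = inhibition above about 50% at the single test dose (limit read from the data); inactive = the rest.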 The list comes from a sample in which actives are over-represented; it also holds similar structures and randomly drawn compounds.
The molecules below were run against Sentrin-specific protease 7 (Homo sapiens) (UniProt Q9BQF6) (assay: SENP7 protease inhibitors, primary screen, biochemical, luminescence, uHTS (AID 434973;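 also: plate controls were DMSO with enzyme for no effect and no enzyme buffer wells for full effect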)). Conditions: recombinant SENP7, Z-RLRGG-aminoluciferin luminescence, 40 min; at 5 µM; hits give high values.

Compound | inhibition
CC(C)C(=O)NCc1cc(-c2ccc(Cl)cc2)no1 | 5.4% (inactive)
Cc1cnc(NC(=O)C2CCCC2)s1 | 0.0964% (inactive)
COc1cc(C(=O)N2CCN(C)CC2)cc(OC)c1OC | -4.77% (inactive)
NC(=O)c1ccc(Nc2ccc3nonc3c2[N+](=O)[O-])cc1 | -0.507% (inactive)
COc1ccc2[nH]c(C(=O)Nc3ccccc3Cl)cc2c1 | 6.38% (inactive)
Cc1ccc(-n2c(-c3ccc(Cl)cc3)n[nH]c2=S)cc1 | -0.859% (inactive)
COC(=O)C1=C(C)N(c2ccc(C)cc2)/C(=C/c2ccc(O)cc2)C1=O | 8.14% (inactive)
CCc1cc(=O)oc2cc(OCC(=O)N3CCCc4ccccc43)ccc12 | -13.1% (inactive)
COc1ccc(Nc2nc(-c3ccccc3)cs2)cc1 | 95.8% (active)
Cc1ccc(OCC(=O)N2CCN(S(=O)(=O)c3ccc(Cl)s3)CC2)cc1C | 8.22% (inactive)
O=c1oc2ccccc2cc1-c1cn(-c2ccccc2)c(=S)[nH]1 | 99.2% (active)
Cc1ccc(C(=O)N/C(=C/c2cccnc2)C(=O)O)cc1 | -9.12% (inactive)
O=C(/C=C/c1ccco1)Nc1ccc(Oc2ccccc2)cc1 | 63.9% (active)
Nc1ccc2nn(-c3ccc(Cl)cc3)nc2c1 | 57.3% (active)
O=C(N/N=C/c1ccc(Cl)c(Cl)c1)c1ccc2nc[nH]c2c1 | -0.0621% (inactive)
N#Cc1ccccc1NC(=O)c1ccc2c(c1)OCO2 | 2.46% (inactive)
Cc1ccc(C(=O)Nc2ccc(NC(=O)c3cccs3)cc2)c(C)c1 | -5.29% (inactive)
O=C1/C(=C/c2cccs2)CCc2ccccc21 | 97.7% (active)
COc1cc(S(=O)(=O)N2CCN=C2c2ccccc2)ccc1Cl | -10% (inactive)
Cc1nc2nc(COc3ccccc3)[nH]n2c(=O)c1Cc1ccccc1 | -6.63% (inactive)
O=C(NN=Cc1ccc(N2CCOCC2)cc1)c1cc2ccccc2cc1O | 4.23% (inactive)
Cc1nc(-c2ccccc2)sc1C1(C)CC(c2cccnc2)=NO1 (stereo not drawn) | -12.6% (inactive)
Cc1noc(C)c1C(=O)NCCc1ccc(S(N)(=O)=O)cc1 | 10.1% (inactive)
O=C(NCc1cccc(Cl)c1)C1=CC=CN2CCS(=O)(=O)N=C12 | -0.294% (inactive)
C=CCNC(=O)c1cc(-c2ccccc2O)on1 | -13.1% (inactive)

Compound | inhibition
CC1CCc2c(c3ccccc3[nH]c2=O)O1 (stereo not drawn) | 4.43% (inactive)
Cc1cccc(NC(=O)c2ccc3nsnc3c2)c1C | 2.56% (inactive)
Cn1cccc1C(=O)OCC(=O)c1ccc(Br)s1 | 82.4% (active)
Cc1cccc(NC(=O)c2cccnc2Cl)n1 | 5.58% (inactive)
CC(=C/c1ccccc1)/C=N/NC(=O)c1cc(C)oc1C | 73% (active)
COc1ccc(NC(=O)c2ccco2)cc1NC(=O)c1ccc(C#N)cc1F | 1.99% (inactive)
COc1ccccc1C(=O)Nc1ccc(C)c(S(=O)(=O)N2CCCCC2)c1 | -5% (inactive)
CN(CC(=O)Nc1ccc(F)cc1)CC(=O)N1CCCCC1 | 4.6% (inactive)
O=C(Nc1cccc(-c2nnc(-c3ccccc3)o2)c1)C1CCCO1 (stereo not drawn) | 1.95% (inactive)
CCOC(=O)c1sc(NC(=O)c2sc(C)nc2C)nc1C | 31.9% (inactive)
COc1ccc(N2C(=O)CCC(C(=O)Nc3ccccn3)C2c2ccc(OC)c(OC)c2)cc1 (stereo not drawn) | 9.84% (inactive)
COC(=O)c1ccc(NC(=O)CSc2nnc(Cc3cccn3C)n2-c2ccc(F)cc2)cc1 | 9.96% (inactive)
O=C(Nc1ccc(-c2nnc(-c3ccccc3)o2)cc1)C1CCCO1 (stereo not drawn) | 60.2% (active)
O=C(CC1C(=O)NCCN1CC(c1ccccc1)c1ccccc1)NCCc1cn[nH]c1 (stereo not drawn) | -0.769% (inactive)
CC(C)C1C2=C(CC(C)(C)CC2=O)ON1c1ccccc1 (stereo not drawn) | 3.53% (inactive)
O=C(NCCC(=O)N1O[C@@H]2C=C[C@H]1C2)OCC1c2ccccc2-c2ccccc21 | 3.86% (inactive)
CN(CCC(=O)Nc1cc(S(=O)(=O)N(C)C)ccc1Cl)CC(=O)Nc1ccc(F)cc1 | 4.2% (inactive)
O=C(OCc1ccccc1F)c1ccc2c(c1)OCCO2 | 84.2% (active)
CCOc1ccc(C(O)Cc2nc3ccccc3n2C)cc1 (stereo not drawn) | 3.12% (inactive)
CCC(CO)Oc1cc(NCc2ccccc2)c2ncn(C3CCCC3)c2c1 (stereo not drawn) | 8.26% (inactive)
COc1ccc(-n2cnnc2SCC(=O)Nc2cccc([N+](=O)[O-])c2)cc1 | -4.85% (inactive)
COC(=O)C(C)N=Cc1ccccc1 (stereo not drawn) | -4.82% (inactive)
O=c1[nH]c(/C=C\c2cccc(C(F)(F)F)c2)nc(O)c1[N+](=O)[O-] | 11.2% (inactive)
COc1cccc(C(=O)Nc2nnc(S(=O)(=O)N3CCCCC3)s2)c1 | 11.4% (inactive)
O=C(Nc1cccc(NC(=O)c2ccccc2[N+](=O)[O-])c1)c1ccccc1Cl | 6.18% (inactive)

Compound | inhibition
CNC(=S)N/N=C/c1ccc(N2CCOCC2)s1 | 12.6% (inactive)
O=C(Nc1ccccc1F)c1ccc2c(c1)OCO2 | 67.5% (active)
c1ccc(Nc2nc(-c3ccncc3)cs2)nc1 | 85.5% (active)
COc1ccc2c(c1OC)C(=O)OC2Nc1nc(-c2ccccc2)cs1 (stereo not drawn) | 1.44% (inactive)
O=C(c1ccco1)N1CCN(C(=O)c2cc(-c3ccccc3F)no2)CC1 | 4.1% (inactive)
COc1cc(N=Cc2c(O)c3ccccc3oc2=O)c(OC)cc1Cl | -0.159% (inactive)
CC(C)c1c(C(=O)N/N=C/c2ccc(-c3ccccc3)cc2)nnn1-c1nonc1N | 0.606% (inactive)
Cc1ccnc(NC(=O)Cn2ccc([N+](=O)[O-])n2)c1 | 10% (inactive)
c1c2c(cc3sc(N4CCCCC4)nc13)OCCO2 | 97.8% (active)
c1ccc2[nH]c(-c3nc4ccccc4[nH]3)nc2c1 | 99.5% (active)
Cc1cc(N/C=C\C(=O)c2ccc(Cl)c(Cl)c2)no1 | 10.2% (inactive)
NC1=NN(c2cccc(C(=O)O)c2)C(=O)C1 | 5.47% (inactive)
Cc1cccc(N(CC(=O)N=Nc2c(O)[nH]c3ccccc23)S(C)(=O)=O)c1C | 5.39% (inactive)
N/C(=N\OC(=O)c1ccc2c(c1)OCO2)c1ccc(Br)cc1 | 71.1% (active)
Cc1cc(=O)oc2c(C)c(OCC(=O)NCCc3ccc(S(N)(=O)=O)cc3)ccc12 | 7.75% (inactive)
O=C1CC(Cc2ccccc2)C(=O)N1c1ccc(Cl)cn1 (stereo not drawn) | -5.29% (inactive)
CCOc1ccc(NC(=O)COC(=O)C2CCC(=O)N2)c([N+](=O)[O-])c1 (stereo not drawn) | -6.28% (inactive)
CC(C)CCOc1ccc(C(=O)C[N+]2(C)CCOCC2)cc1 | 0.789% (inactive)
CCC1(CC)NC(=O)N(CC(=O)OCC(=O)Nc2ccc(C(F)(F)F)cc2)C1=O | -0.704% (inactive)
Cc1ccccc1C(=O)NC(=S)Nc1ccc(N2CCN(C(=O)c3ccccc3)CC2)cc1 | -6.96% (inactive)
COc1ccc(CC(=O)OC(C)C(=O)Nc2ccc(S(N)(=O)=O)cc2)cc1 (stereo not drawn) | 0.778% (inactive)
COc1ccc(-c2cn3ccc(C)cc3n2)cc1 | 98.1% (active)
O=C1CC2(CCCC2)C(=O)N1CN1CCN(S(=O)(=O)c2ccc(F)cc2F)CC1 | -8.48% (inactive)
COc1ccc(S(=O)(=O)N2CCN(C(=O)c3cc(C)oc3C)CC2)cc1 | 3.33% (inactive)
O=C(Nc1ccc(Cl)cc1)c1cc2nc(C3CC3)cc(C(F)(F)F)n2n1 | 2.83% (inactive)

Compound | inhibition
CCN(CC(=O)Nc1ccccc1C(F)(F)F)C(=O)C1CCN(C(=O)Nc2ccccc2)CC1 | 3.1% (inactive)
O=C(Nc1ccc(Cl)cn1)c1cnn2cccnc12 | 27.2% (inactive)
COc1ccc(C2=NS(=O)(=O)N(C)C(C(=O)N3CCCCC3)=C2)cc1 | -5.66% (inactive)
COc1ccc(C(=O)Nc2cccc(S(C)(=O)=O)c2)cc1 | 0.473% (inactive)
O=C(c1ccc(F)cc1)n1cc(C(=S)N2CCOCC2)c2ccccc21 | -1.66% (inactive)
CN(Cc1c(F)cccc1Cl)C(=O)CNC(=O)c1ccc2c(c1)OCO2 | -9.22% (inactive)
CNc1[nH]ncc1[N+](=O)[O-] | 3.45% (inactive)
O=C(Nc1ccc2sc3ccccc3c(=O)c2c1)c1ccccc1Cl | 51.8% (active)
CC[N+](C)(CC)CCC[n+]1c(-c2ccccc2)c2cc(N)ccc2c2ccc(N)cc21 | 96.3% (active)
COC(=O)[C@H](CC(C)C)NC(=O)N1CCCCC1C (stereo partly drawn) | 1.79% (inactive)
COC(=O)c1cccc(-n2[nH]nnc2=S)c1 | 8.95% (inactive)
Cc1ccc(NC(=O)Nc2nnc(-c3ccncc3)s2)cc1 | -3.06% (inactive)
O=C(NCCC1=CCCCC1)c1ccc(-n2cncn2)cc1 | -9.22% (inactive)
COc1ccc(-c2cn3cccnc3n2)cc1 | 1.35% (inactive)
Cc1cc(=O)[nH]c(N/N=C/c2ccc3c(c2)OCCO3)n1 | 6.15% (inactive)
Cc1cc(C(=O)NNC(=O)c2ccccc2O)c(C)o1 | 9.67% (inactive)
CSc1ccc(/C=N/NC(=O)c2cccc(Cl)c2)cc1 | 96% (active)
CN1CCN(c2ccc(NC(=O)c3ccc4c(c3)OCCO4)cc2Cl)CC1 | -1.01% (inactive)
COc1ccc(N(CC(=O)NC2CCCCC2)C(=O)CNC(=O)c2ccco2)c(OC)c1 | 6.97% (inactive)
Cc1ccc(Nc2nc(Cl)c(C=O)s2)cc1 | 52.6% (active)
c1ccc(-c2cc(-c3ccccc3)[nH]n2)cc1 | 54.4% (active)
CCCCNc1ccc(C(=O)Nc2cccc(C)n2)cc1[N+](=O)[O-] | -7.17% (inactive)
COc1ccccc1N=C(C)C1=C(O)COC1=O | -4.17% (inactive)
